Hits are enriched below; roughly 1.4% of the tested compounds scored in any of these assays.
Proteasome disasm: blocks ATP-dependent breakdown of the yeast 26S proteasome | anti-FLAG beads, GFP-proteasome disassembly, flow cytometry | inhibition of disassembly, % (no concentration beside the values) | 0.2% of 24,000 active;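 active = inhibition of disassembly above about 33%, limit read from the data; inconclusive = likely self-fluorescent, control bead median signal at least 40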;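 also: plate controls were ATP control with full disassembly for no effect and ATP-gamma-S intact proteasomes for full effect; higher percent means more bead fluorescence retained so stronger block of disassembly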
FPRL1 ligand: human FPRL1 ligand, with FPR counter-screen | P25090 | FPRL1-expressing cells, fluorescent ligand binding inhibition, flow cytometry | inhibition, % (no concentration beside the values) | 0.3% of 24,000 active | AID 441;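 also: 0% = buffer alone and 100% = receptor blocker peptide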
FPR ligand: binds the human formylpeptide receptor FPR | inhibition, % (concentration not given with the values) | FPR-expressing cells, fluorescent ligand binding, flow cytometry | 0.74% of 24,000 active;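 also: 0% = buffer wells and 100% = receptor blocker peptide wells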
Target sequence (P21462 whole entry, looked up): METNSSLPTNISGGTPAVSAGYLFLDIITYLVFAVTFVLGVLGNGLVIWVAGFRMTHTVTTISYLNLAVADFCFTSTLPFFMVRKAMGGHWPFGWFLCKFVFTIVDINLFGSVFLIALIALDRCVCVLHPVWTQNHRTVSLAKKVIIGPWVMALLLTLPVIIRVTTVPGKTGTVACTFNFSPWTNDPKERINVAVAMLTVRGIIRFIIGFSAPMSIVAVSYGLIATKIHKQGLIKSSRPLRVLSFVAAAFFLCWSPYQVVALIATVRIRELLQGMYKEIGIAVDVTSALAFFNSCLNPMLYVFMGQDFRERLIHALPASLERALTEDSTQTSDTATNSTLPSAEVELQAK
S aureus QS inh: inhibitors of bacterial quorum sensing in S. aureus; S. aureus RN6390 RNAIII-GFP reporter, AIP-induced, flow cytometry 3 h; inhibition, % at 2 µM; AID 527; 0.3% of 24,000 active;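 active = share of bacteria positive for the green fluorescent reporter and its mean brightness both inhibited by 50% or more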;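 also: 0% = AIP-stimulated control and 100% = unstimulated bacteria without AIP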
Numbers without * were called inactive. Rule as the data show it, unless noted: active = inhibition above about 30%; inconclusive = no clear call, values can overlap the other calls; inactive = below that.

`Cc1cc(SCC(N)=O)nc(SCC(=O)c2ccccc2)n1` gave Proteasome disasm -0.2, FPRL1 ligand 48.8*, FPR ligand 48.2* and S aureus QS inh -0.9.
For COc1cccc(CNC(=O)Cn2cc3c(n2)CCCC3)c1 the results were Proteasome disasm -2.2, FPRL1 ligand 29.9, FPR ligand 39.7* and S aureus QS inh 8.8.
For Cc1ccccc1Cn1c(=O)c2c(nc3n2CCN3Cc2ccco2)n(C)c1=O the results were Proteasome disasm 0.5, FPRL1 ligand 4.1, FPR ligand 5.6 and S aureus QS inh 4.4.
For COc1ccccc1-c1c(C)oc2c(CN3CCN(CCO)CC3)c(O)ccc2c1=O the results were FPRL1 ligand 0.6 and FPR ligand -6.6.
Screening CCOC(=O)N1CCC(NC(=O)c2cc(C(=O)Nc3ccc(OC)c(OC)c3)ccc2CO)CC1 returned Proteasome disasm -1.4, FPRL1 ligand 33.7*, FPR ligand 15.1 and S aureus QS inh -5.7.
`CNc1nn(-c2cccc(Cl)c2)nc1N` gave Proteasome disasm inconclusive, FPRL1 ligand 90.3*, FPR ligand -8.6 and S aureus QS inh 4.4.
Screening CCn1c(N)c(C(=O)NCC2CCCO2)sc1=S (stereo not drawn) returned Proteasome disasm 1.0, FPRL1 ligand -0.4, FPR ligand 5.2 and S aureus QS inh -0.4.
For CCOc1ccc(N(CC(=O)N2CC=C(c3ccccc3)CC2)S(=O)(=O)c2c(C)noc2C)cc1 the results were Proteasome disasm 0.1, FPRL1 ligand 2.5, FPR ligand -4.2 and S aureus QS inh 53.1*.
`Cc1ccc(/C(O)=C2\C(=O)C(=O)N(c3cc(C)on3)C2c2cccc(Br)c2)cc1` (stereo not drawn) gave FPRL1 ligand 26.6 and FPR ligand 40.2*.
Cn1c(=O)c2c3c(sc2n2c(SCc4ccccc4)nnc12)CCCC3 was read as Proteasome disasm -2.7, FPRL1 ligand -6.1, FPR ligand 1.1 and S aureus QS inh 64.1*.
For CCCN1Cc2cccc(C(=O)Nc3ccc(CN4CCCC4)cc3)c2C1=O the results were Proteasome disasm 102.3*, FPRL1 ligand -5.0, FPR ligand -0.1 and S aureus QS inh -8.7.
Screening O=C(NCc1cccnc1)C1c2ccccc2C(=O)N1C1CCCCCCC1 (stereo not drawn) returned Proteasome disasm -0.3, FPRL1 ligand 12.7, FPR ligand 47.6* and S aureus QS inh -0.1.
For COC(=O)c1ccc(CSc2nc3c(cnn3-c3ccc(F)cc3)c(=O)[nH]2)o1 the results were Proteasome disasm 1.1, FPRL1 ligand -0.1, FPR ligand -6.9 and S aureus QS inh 6.6.
`Cc1ccc(C)c(/C(O)=C2\C(=O)C(=O)N(CCCn3ccnc3)C2c2ccncc2)c1` (stereo not drawn) gave FPRL1 ligand 24.7 and FPR ligand 37.2*.
Screening O=C(CN1CCC(O)(c2ccc3c(c2)OCO3)CC1)OC1CCCCC1 returned Proteasome disasm 3.2, FPRL1 ligand 1.8, FPR ligand 0.9 and S aureus QS inh 8.8.
For Cn1cc(C2NC(=O)c3c(sc4c3CCCC4)N2)c2ccccc21 (stereo not drawn) the results were Proteasome disasm inconclusive, FPRL1 ligand -1.9, FPR ligand 3.5 and S aureus QS inh 0.2.
`CCOC(=O)C1=C(C)Nc2nnnn2C1c1c[nH]c2ccccc12` (stereo not drawn) gave Proteasome disasm 0.6, FPRL1 ligand -4.9, FPR ligand 2.7 and S aureus QS inh 0.3.
Screening Cc1ccc(C2C3=C(CC(C)(C)CC3=O)Nc3[nH]c(=S)[nH]c(=O)c32)cc1 (stereo not drawn) returned Proteasome disasm 0.4, FPRL1 ligand -3.0, FPR ligand 35.2* and S aureus QS inh -2.6.
For Cc1ccc(/C(O)=C2/C(=O)C(=O)N(CCCn3ccnc3)C2c2ccccn2)cc1 (stereo not drawn) the results were FPRL1 ligand -0.7 and FPR ligand -29.0.
Screening COc1ccc(-c2c(C)oc3c(CN4CCN(CCO)CC4)c(O)ccc3c2=O)cc1OC returned FPRL1 ligand 27.5 and FPR ligand 30.9*.
CCOC(=O)C1=C(C)N=C2SC(CC)C(=O)N2C1c1ccc(OC(C)=O)c(OCC)c1 (stereo not drawn) was read as Proteasome disasm -2.9, FPRL1 ligand 2.2, FPR ligand 9.9 and S aureus QS inh 16.3.
Cn1cc(/C=N/n2cnc3sc4c(c3c2=O)CCCC4)c2ccccc21 was read as Proteasome disasm -1.4, FPRL1 ligand -1.8, FPR ligand -2.4 and S aureus QS inh 68.4*.
CC1CC(C)CN(CCCNC(=O)c2ccc3c(c2)NC(=O)C(N2CCCCC2)S3)C1 (stereo not drawn) was read as Proteasome disasm 3.9, FPRL1 ligand -7.8, FPR ligand -4.2 and S aureus QS inh -1.0.
`O=C(NCc1ccco1)c1sc(=S)n2c1[nH]c(=O)c1ccccc12` gave Proteasome disasm 2.8, FPRL1 ligand -0.4, FPR ligand 8.3 and S aureus QS inh 4.6.
`Cc1nc2sc(C(c3ccc(F)cc3)N3CCN(C(=O)c4ccco4)CC3)c(O)n2n1` (stereo not drawn) gave Proteasome disasm -0.9, FPRL1 ligand -2.8, FPR ligand 0.7 and S aureus QS inh -0.9.
`COC(=O)C1=[N+]([O-])OC(C(=O)OC)C1c1c[nH]c2ccccc12` (stereo not drawn) gave Proteasome disasm -0.7, FPRL1 ligand 76.9*, FPR ligand 35.3* and S aureus QS inh 7.8.
CCn1c(SCC(=O)N2CCOCC2)nc(O)cc1=O was read as Proteasome disasm 1.3, FPRL1 ligand 5.3, FPR ligand 11.3 and S aureus QS inh 4.5.
COc1ccc(CC(=O)OCC(=O)NC(=O)NC2CCCCC2)cc1 was read as Proteasome disasm 0.4, FPRL1 ligand 0.8, FPR ligand 5.3 and S aureus QS inh -4.3.
For CC1CC(C)CN(C(=O)c2ccccc2Nc2ccc(SC(F)F)cc2)C1 (stereo not drawn) the results were FPRL1 ligand -8.3 and FPR ligand -8.9.
CC(=O)OCCNc1cc(N2CCN(C)CC2)c2noc3c2c1C(=O)c1ccccc1-3 was read as Proteasome disasm -3.4, FPRL1 ligand 52.9*, FPR ligand 6.2 and S aureus QS inh -1.5.
For COC(=O)c1ccc(CSc2nc3c(cnn3-c3ccc(Cl)cc3)c(=O)[nH]2)o1 the results were Proteasome disasm 0.9, FPRL1 ligand 1.4, FPR ligand 11.2 and S aureus QS inh 70.8*.
Screening CCOC(=O)c1cnn(-c2cc(C)c3cc(C)cc(C)c3n2)c1N returned Proteasome disasm -1.7, FPRL1 ligand 7.0, FPR ligand -2.0 and S aureus QS inh -4.3.
COc1ccccc1-n1c(C)nnc1SCC(N)=O was read as Proteasome disasm -3.3, FPRL1 ligand 2.9, FPR ligand 0.5 and S aureus QS inh -1.9.
Screening CCN1CCCC1CNC(=O)c1nn(-c2ccc(C)cc2)c(=O)c2c1c1ccccc1n2C (stereo not drawn) returned Proteasome disasm 13.8, FPRL1 ligand -9.5, FPR ligand -14.1 and S aureus QS inh -0.7.
Screening Cc1[nH]n2c(=O)cc(-c3ccc([N+](=O)[O-])cc3)nc2c1-c1ccccc1 returned FPRL1 ligand 47.3* and FPR ligand 69.6*.
O=C1CS/C(=N\C(=O)N2c3ccccc3Sc3ccccc32)N1 was read as Proteasome disasm 5.0, FPRL1 ligand 1.3, FPR ligand 7.3 and S aureus QS inh 87.3*.
Cc1[nH]n2c(=O)c3c(nc2c1-c1ccccc1)CCC3 was read as FPRL1 ligand -3.2 and FPR ligand 40.2*.
